Giardia killer = kills Giardia lamblia | 340,000 tested, 0.15% active | activity change, % at 7.66 µM, hits read low | Giardia lamblia trophozoite viability; in the data active = activity change below about -80%; inconclusive = between about -30% and that limit;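 also: parasites exposed to compound for two days anaerobically before the ATP read; % is scaled to controls: 0 for no effect and ±100 for the full control effect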
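Each well holds 100 Giardia trophozoites and compound. After two days (48 hrs) at 37 deg C in anaerobic conditions, ATP is quantified by luminescence.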
MCF10A rerep = inducers of DNA re-replication in MCF 10A breast cells; AID 624296; MCF 10A DNA re-replication, Hoechst nuclear intensity, 48 h; Potency, µM (highest dose often 46.1 µM), inactives show at the top dose activity, positive = re-replication, hits mostly activators; 350,000 tested, 2.9% active; also: potency is read from the fitted curve at half-maximal effect; % of control where 0% means no effect; nearly all actives have a fitted effect of over 50% in size
uPA surface inh = cell surface uPA generation inhibition. cell surface uPA generation assay, qHTS. Potency, µM (top dose mostly 38.3 µM), for the others: at the highest dose activity change, negative = inhibition, actives largely listed as inhibitors. 330,000 tested, 0.31% active; active = well fitted inhibition curve with a large enough effect; inconclusive = small, poorly fitted or top-dose-only effect; inactive = no such curve, though single readings can be large or run the other way; tested in mouse RAW 264.7 cells; also: potency is read from the fitted curve at half-maximal effect; % is scaled to controls: 0 for no effect and ±100 for the full control effect; nearly all actives have a fitted effect of over 55% in size
SW480 rerep = DNA re-replication induction in SW480 cells; AID 624297; 340,000 tested, 1.8% active; Potency, µM (titrated, usually from 46.1 µM), without a hit: at the top dose re-replication activation, hits mostly activators; SW480 DNA re-replication, Hoechst DNA content imaging, 48 h; also: potency is read from the fitted curve at half-maximal effect; % of control where 0% means no effect; nearly all actives have a fitted effect of over 55% in size
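Readout is total intensity of Hoechst-stained nuclei, excited at 405 nm and collected at 500-530 nm. Compound treatment lasted 48 hr at 37 C in 5% CO2 before staining.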
An asterisk follows results filed as active; ? = inconclusive; . = no result given; [ ] = remark or other dose. The list is not random: actives were taken first. Their share in the collection is about 4.3%. Unless noted, calls follow the shape of the dose curve; as a rule, active = well fitted activation curve with a large enough effect; inconclusive = small, poorly fitted or top-dose-only effect; inactive = no such curve, though single readings can be large or run the other way.

SMILES	Giardia killer	MCF10A rerep	uPA surface inh	SW480 rerep
CCn1c(C)nc2cc(-c3nc4n(n3)Cc3ccccc3-4)ccc21	-105*	17%	-10%	-14%
COC(=O)CC1COc2ccccc2N1C(=O)/C=C/c1ccccc1 (centres undefined)	48	-2%	2%	?
Cc1cc(C)n(CC(=O)N/N=C/c2ccc([N+](=O)[O-])s2)n1	?	?	-8%	21µM*
O=C(c1cccc(S(=O)(=O)N2CCN(c3ccc(F)cc3)CC2)c1)N1CCCC(C(F)(F)F)C1 (centres undefined)	4	5%	-6%	?
CN(CC(O)CON=C1c2ccccc2-c2ccccc21)S(=O)(=O)c1ccc(Br)cc1 (centres undefined)	-1	16µM*	2%	?
Cc1ccc(S(=O)(=O)N2CCN(c3nc(-c4cccs4)nc(C)c3C)CC2)cc1	-10	.	.	.
Cc1ccccc1OCC(=O)Nc1ccc(N2CCN(C)CC2)c(Cl)c1	-3	15µM*	-5%	?
COc1ccc(/C=N/Nc2cc(C)nc(-n3nc(C)cc3C)n2)cc1	6	?	-7%	?
C=CCN1C(=O)N(/C=C/C)c2cccc3cccc1c23	2	21µM*	0%	5%
COc1ccc(C2Nc3ccccc3C(=O)N2c2ccc(F)cc2)cc1COc1ccc(NC(C)=O)cc1 (centres undefined)	26	.	.	.
CN(Cc1ccccc1)c1nc(-c2ccc([N+](=O)[O-])cc2)nc2ccccc12	10	16%	0%	1%
COc1ccc(N(C(=O)c2cnccn2)C(C(=O)NC2CCCCC2)c2cc(OC)c(OC)c(OC)c2)cc1 (centres undefined)	10	-3%	1%	-1%
COc1ccc(CNCC(=O)Nc2ccccc2-n2cccc2)cc1	4	?	?	21µM*
CCc1ccc(-c2nc(C(N)=O)c3[nH]c(=O)n(-c4ccccc4OC)c3n2)cc1	-27	?	?	9.2µM*
CCOc1ccccc1OCC(=O)NCc1ccco1	23	16µM*	-5%	13%
CCN(CC)C(=O)CSCC(=O)Nc1ccccc1	11	8.2µM*	-2%	-4%
CC1=CC(C)(C)N(C(=O)CN2C(=O)CCC2=O)c2ccccc21	-12	0%	16%	-5%
COc1cccc(C(CNC(=O)C2CCN(C(=O)Nc3ccccc3)CC2)N(C)C)c1 (centres undefined)	-6	-4%	4%	2%
O=C(Nc1nc2ccccc2[nH]1)C1CC1	5	18µM*	-11%	21µM*
Cc1cc(=O)n(C(C)c2ccccc2)n1C(C)c1ccccc1 (centres undefined)	-2	-2%	5%	0%
NC(=O)c1c(-c2ccc(Cl)cc2Cl)csc1NC(=O)Cc1ccccc1	-19	23µM*	-14%	-15%
FC(F)(F)C(F)(F)C(F)(F)C(F)(F)C(F)(F)C(F)(F)F	.	-5%	.	-1%
Cc1cc(C)c2nc(C)cc(N/N=C/c3ccc(O)cc3)c2c1	-19	15µM*	-11%	4.1µM*
CCOC(=O)[C@H](CCc1ccccc1)N[C@@H](C)C(=O)N1C(=O)N(C)C[C@H]1C(=O)O	.	0%	.	-2%
O=C1NN=C(c2ccc(Cl)cc2)CC1c1cccc(Cl)c1 (centres undefined)	8	11%	1%	-5%
SMILES	Giardia killer	MCF10A rerep	uPA surface inh	SW480 rerep
O=C(Nc1ccc2[nH]ccc2c1)c1ccccc1	?	26%	-8%	5%
O=C(CSc1nnc(-c2ccco2)c(-c2ccco2)n1)Nc1ccccc1	-6	8%	-7%	-9%
COc1ccc(C(=O)/C=C/NCc2ccc(C)cc2)cc1	-3	13µM*	-7%	21µM*
COCCCNC(=O)c1sc2ncn(CC(=O)Nc3ccc(C)c(Cl)c3)c(=O)c2c1C	4	-27%	-6%	3%
Cc1cc(O)c(C(C)C)cc1NC(=S)Nc1cc(C(C)C)c(O)cc1C	19	?	9%	5%
Cc1nc2nc(SCC(=O)NCCCN3CCCC(C)C3)nn2c(C)c1Cc1ccccc1Cl (centres undefined)	29	-1%	-3%	2%
COC(=O)c1cn(NC(=O)c2cc([N+](=O)[O-])ccc2F)c(=O)c2ccccc12	-11	4.6µM*	?	?
CCCCCCc1cc2cc(C(=O)NC)c(=N)oc2cc1O	-8	?	5%	13µM*
Cc1nnc(SCC(=O)N(CC(C)C)c2c(N)n(Cc3ccccc3)c(=O)[nH]c2=O)n1N	-3	2%	9%	1.3µM*
CC1(c2nnc(-c3ccncc3)o2)CC(c2ccc(Cl)cc2)=NO1 (centres undefined)	-21	9.2µM*	-13%	-8%
CC(C)c1ccc(CN2CCN(C(=O)CCl)CC2)cc1	6	6.5µM*	3.5µM*	?
Cc1nn(CC(=O)NCc2ccc(-n3cccn3)cc2)c(C)c1[N+](=O)[O-]	1	0%	5%	0.52µM*
Cc1ccc(-n2cc(-c3ccccc3)c3c(N4CCN(C)CC4)ncnc32)cc1	7	21µM*	0%	-4%
COc1ccc(-c2oc(=O)c3cc(OC)c(OC)cc3c2C#CC2(O)CCCCC2)cc1	-11	2.1µM*	13%	-11%[9.22 µM]
CC1(C)OC2OC(C(=O)N/N=C/c3cc(Br)ccc3O)C3OC(C)(C)OC3C2O1 (centres undefined)	11	?	-4%	16µM*
CC(Oc1ccccc1F)C(=O)NNC(=O)Cc1ccc(S(=O)(=O)N2CCOCC2)s1 (centres undefined)	-11	6%	7%	-13%
O=C(CCl)Nc1cc(SCC(O)CO)cc([N+](=O)[O-])c1 (centres undefined)	10	?	-16%	5.8µM*
C[C@]12c3[nH]c4ccccc4c3CCN1C(=O)C(CC(=O)NCc1ccco1)C[C@@H]2C(=O)N1CCOCC1 (some centres undefined)	1	1%	?	0%
CC(=O)Nc1c(I)c(C(=O)N[C@H]2[C@@H](O)[C@H](O)[C@H](CO)O[C@@H]2O)c(I)c(N(C)C(C)=O)c1I	.	-2%[20.6 µM]	.	-3%[20.6 µM]
CN(C)CC(O)CN(c1ccccc1)c1ccccc1 (centres undefined)	4	-16%	4%	-22%
COc1ccccc1-c1nnc(SC/C(O)=C(\C#N)c2nc3ccccc3[nH]2)n1C1CCCCC1	16	?	-3%	-704%
O=c1[nH]c2ccccc2nc1/C=C/c1ccc(O)cc1	-8	8.2µM*	-16%	18µM*
Cc1ccc(NC(=O)CSc2nc3[nH]ncc3c(=O)[nH]2)cc1Cl	4	17%	2%	-404%
CN1CCN(CC(O)COc2ccc(C34CC5CC(CC(C5)C3)C4)cc2)CC1 (centres undefined)	17	15µM*	10%	?
COc1cccc(C2=NOC(C(=O)NCc3cccs3)C2)c1 (centres undefined)	-9	5.2µM*	-8%	4%
SMILES	Giardia killer	MCF10A rerep	uPA surface inh	SW480 rerep
Cc1ccc(S(=O)(=O)N2CCN(C(=O)COC(=O)C3CCC3)CC2)cc1	-23	-1%	-2%	6.5µM*
Oc1ccc(/C=C/c2nc(-c3ccccc3O)n(-c3ccccc3)n2)cc1	3	16µM*	.	?
COc1cc(NS(=O)(=O)c2c(C)oc3c(F)c(F)c(F)c(F)c23)cc(OC)c1OC	6	-15%	-4%	-1%
O=C(NC1CCCCC1)c1cc2ccccc2cc1O	-4	-2%	-1%	18µM*
Cc1cc(Cl)ccc1Nc1nc(NCc2ccco2)nc2nccnc12	2	.	.	.
COc1ccc(C(=O)/C=C/c2ccc3c(c2)OCCO3)cc1	-10	?	-5%	-1%

Screens (PubChem BioAssay)
